We go through 36 compounds from the antibiotic and cytotoxicity screens of Wong et al. (2023).

Screen size: about 39,000 compounds; about 3,300 (8.5%) were called active. This excerpt belongs to a sample that is enriched for actives.

The subject of this experiment is HepG2. Nature of the experiment: cytotoxicity call (relative viability < 0.9). As to conditions: 10 µM.
Regarding `C[C@H](CO)N1C[C@H](C)[C@@H](CN(C)Cc2ccc(C(F)(F)F)cc2)OCCCC[C@H](C)Oc2ccc(NC(=O)Nc3ccc(F)cc3)cc2C1=O`, the cytotoxicity call was “inactive”. For `COc1ccc([C@@H]([C@H](Cc2ccccc2)OC(C)=O)N2C[C@@H](CC(=O)N(C)C)[C@@H]3[C@H]([C@@H]2Cc2ccccc2)N(C)O[C@H]3c2ccccc2)cc1` the value was “inactive”; for `N[C@H](C(=O)O)c1cc(O)cc(O)c1`, “inactive”; for `O=C(C[C@@H]1CC[C@H]2[C@@H](COC[C@H](O)CN2S(=O)(=O)c2ccccc2F)O1)NCc1ccccc1Cl`, “inactive”. For `C[C@@H]1CN([C@H](C)CO)C(=O)c2cc(NC(=O)CCN3CCOCC3)ccc2O[C@@H]1CN(C)C(=O)Nc1ccccc1` the value was “inactive”; for `C[C@@H]1CN([C@H](C)CO)C(=O)Cc2cc(NC(=O)NC3CCCCC3)ccc2O[C@H]1CN(C)Cc1ccc(Cl)c(Cl)c1`, “inactive”. The result for `C[C@@H]1CN([C@@H](C)CO)C(=O)c2cc(NS(=O)(=O)c3cccs3)ccc2O[C@@H](C)CCCCO[C@@H]1CN(C)C(=O)NC1CCCCC1` reads “inactive”; that for `O=C(C[C@@H]1C[C@H]2c3cc(NC(=O)c4ccc5c(c4)OCO5)ccc3O[C@H]2[C@H](CO)O1)NCCN1CCCCC1`, “inactive”. Regarding `C[C@@H]1CN([C@@H](C)CO)C(=O)c2cc(NC(=O)CCCN(C)C)ccc2O[C@H]1CN(C)C(=O)Nc1ccc2c(c1)OCO2`, the cytotoxicity call is “inactive”. The result for `COc1ccc(-c2cnc3c(c2)C(=O)N([C@H](C)CO)C[C@@H](C)[C@H](CN(C)C(=O)Cc2ccccn2)O3)cc1` reads “inactive”; that for `C[C@H](CO)N1C[C@H](C)[C@@H](CN(C)Cc2ccc(Cl)c(Cl)c2)Oc2ccc(NC(=O)Nc3ccc4c(c3)OCO4)cc2CC1=O`, “inactive”; that for `C[C@@H]1CCCCO[C@H](CN(C)Cc2ccc(C(F)(F)F)cc2)[C@H](C)CN([C@H](C)CO)C(=O)c2cc(NS(=O)(=O)c3ccccc3)ccc2O1`, “inactive”. For `C=CCC[C@@H](Cc1ccc(F)cc1)C(=O)O[C@@H](CNC(=O)[C@@H](CC=C)CC(=O)N[C@H](CO)Cc1ccccc1)c1ccccc1` the value was “active”.

Consider `C=CC(C)(O)CCC1C(C)(O)CCC2C(C)(C)CCCC21C` (stereo not drawn), for which the cytotoxicity call is “inactive”. For `C[C@@H]1CCCCO[C@H](CN(C)C(=O)c2ccccc2)[C@@H](C)CN([C@@H](C)CO)C(=O)c2cc(NC(=O)Nc3ccc4c(c3)OCO4)ccc2O1` the value was “inactive”; for `CC1CCN(C(=O)N2c3ccccc3Sc3ccccc32)CC1`, “inactive”; for `C[C@H](CO)N1C[C@H](C)[C@@H](CN(C)C(=O)Nc2cccc3ccccc23)Oc2ccc(NS(=O)(=O)c3ccc(Cl)cc3)cc2CC1=O`, “inactive”. For `COc1ccccc1S(=O)(=O)N(C)C[C@@H]1OCc2cn(nn2)CCCC(=O)N([C@H](C)CO)C[C@H]1C` the value was “inactive”; for `C[C@H]1CN([C@@H](C)CO)C(=O)Cc2cc(NC(=O)Nc3ccc4c(c3)OCO4)ccc2O[C@@H]1CN(C)S(C)(=O)=O`, “inactive”; for `COc1ccc(S(=O)(=O)N(C)C[C@H]2Oc3ccc(NC(=O)Cc4ccccc4)cc3C(=O)N([C@@H](C)CO)C[C@@H]2C)cc1`, “inactive”. Regarding `C[C@@H]1CN([C@@H](C)CO)C(=O)c2cccc(NC(=O)Nc3ccc4c(c3)OCO4)c2O[C@H]1CN(C)Cc1ccc(Oc2ccccc2)cc1`, the cytotoxicity call is “inactive”.

Regarding `C[C@@H]1CN([C@H](C)CO)C(=O)c2cc(NC(=O)Nc3ccccc3)ccc2O[C@@H](C)CCCCO[C@@H]1CN(C)C(=O)Cc1ccccc1`, the cytotoxicity call is “inactive”. The result for `C[C@H]1CN([C@@H](C)CO)C(=O)c2cc(NC(=O)Cc3ccccc3)ccc2O[C@H]1CN(C)S(=O)(=O)c1cn(C)cn1` reads “inactive”. For `CNC(=O)C(=O)Nc1ccc(C)c(F)c1` the value was “inactive”. For `C[C@@H]1CCCCO[C@@H](CN(C)S(=O)(=O)c2ccc(Cl)cc2)[C@@H](C)CN([C@@H](C)CO)C(=O)c2cc(NC(=O)NC3CCCCC3)ccc2O1` the value was “active”.

In the case of `c1cnc2nccn2c1`, the cytotoxicity call is “inactive”. Regarding `C[C@H]1CCCCO[C@@H](CN(C)C(=O)Nc2ccc(C(F)(F)F)cc2)[C@@H](C)CN([C@@H](C)CO)C(=O)c2cc(NC(=O)Cc3ccccc3)ccc2O1`, the cytotoxicity call was “inactive”. The result for `Cc1ccc(S(=O)(=O)N(C)C[C@@H]2OCCCC[C@H](C)Oc3ccc(NC(=O)Cc4ccccc4)cc3C(=O)N([C@H](C)CO)C[C@@H]2C)cc1` reads “active”; that for `C[C@@H]1CN([C@H](C)CO)C(=O)Cc2cc(NS(=O)(=O)c3ccc(F)cc3)ccc2O[C@H]1CN(C)S(=O)(=O)c1ccccc1`, “inactive”; that for `O=C(O)CCn1ccnc1`, “inactive”. For the compound `Cn1c(=O)cc(N2CCC[C@@H](N)C2)n(Cc2ccccc2C#N)c1=O`, the cytotoxicity call was “inactive”.

Take `C[C@H]1CN([C@@H](C)CO)C(=O)c2cccc(NC(=O)Nc3ccc(C(F)(F)F)cc3)c2O[C@@H]1CN(C)Cc1ccc(Oc2ccccc2)cc1`: the cytotoxicity call is “inactive”. For `CO[C@H]1CN(C)C(=O)c2cc(NS(C)(=O)=O)ccc2OC[C@H](C)N(S(C)(=O)=O)C[C@H]1C` the value was “inactive”. Turning to `C[C@H]1CCCCO[C@H](CN(C)C(=O)Nc2ccc(C(F)(F)F)cc2)[C@@H](C)CN([C@@H](C)CO)C(=O)c2cc(NS(=O)(=O)c3ccccc3)ccc2O1`, the cytotoxicity call was “active”. For `Clc1ccc(C(Cn2ccnc2)OCc2ccsc2Cl)c(Cl)c1` (stereo not drawn) the value was “inactive”; for `C=CCOC(=O)[C@@H]1[C@H]2C(=O)O[C@H](c3ccccc3)[C@H](c3ccccc3)N2[C@H](c2ccc(OCCOC(=O)[C@@H]3C[C@@H]4C(=O)N[C@@H](CC(C)C)C(=O)N4[C@@H]3c3ccc(O)cc3)cc2)[C@@]12C(=O)Nc1ccc(I)cc12`, “inactive”.
